CRFR2-BP antag = antagonists of CRF-binding protein/CRF-R2 receptor complex; 0.59% of 350,000 active; HEK293 CRF-R2/CRF-BP, CRF-induced calcium fluorescence; AID 588475; inhibition, % at 11.8 µM;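 active = inhibition of the ligand-induced calcium signal above about 50% at the single tested concentration, limit read from the data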
MPTP block = blocks calcium-induced mitochondrial swelling; isolated mouse mitochondria, Ca2+ swelling absorbance, 30 min; inhibition, % at 10 µM; AID 602449; 1.4% of 360,000 active;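 active = inhibition of 50% or more, scaled per plate between neutral and stimulator controls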
GRIN3A LBD mod = modulators (binders) of human NR3A ligand-binding domain; AID 1259313; NR3A LBD differential scanning fluorimetry, Tm shift; 0% = protein alone, 100% = glycine-bound protein; Tm shift relative to glycine control, % at 25 µM; 2.5% of 340,000 active;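 active = melting temperature shift of at least 10% of the positive control shift, at one fixed dose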
ANO1 block = blocks the mouse calcium-activated chloride channel TMEM16A. HEK293 TMEM16A/YFP iodide influx fluorescence, ionomycin. normalized B-score (activity score, 25-100; higher = stronger inhibition) at 10 µM. 1.2% of 310,000 active. AID 588511;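 active = ratio plate-corrected score three or more library SD toward inhibition, starting fluorescence score within five deviations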;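 note: score derived from kinetic fluorescence span divided by baseline fluorescence per well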
Target sequence (Q8BHY3 whole entry, looked up): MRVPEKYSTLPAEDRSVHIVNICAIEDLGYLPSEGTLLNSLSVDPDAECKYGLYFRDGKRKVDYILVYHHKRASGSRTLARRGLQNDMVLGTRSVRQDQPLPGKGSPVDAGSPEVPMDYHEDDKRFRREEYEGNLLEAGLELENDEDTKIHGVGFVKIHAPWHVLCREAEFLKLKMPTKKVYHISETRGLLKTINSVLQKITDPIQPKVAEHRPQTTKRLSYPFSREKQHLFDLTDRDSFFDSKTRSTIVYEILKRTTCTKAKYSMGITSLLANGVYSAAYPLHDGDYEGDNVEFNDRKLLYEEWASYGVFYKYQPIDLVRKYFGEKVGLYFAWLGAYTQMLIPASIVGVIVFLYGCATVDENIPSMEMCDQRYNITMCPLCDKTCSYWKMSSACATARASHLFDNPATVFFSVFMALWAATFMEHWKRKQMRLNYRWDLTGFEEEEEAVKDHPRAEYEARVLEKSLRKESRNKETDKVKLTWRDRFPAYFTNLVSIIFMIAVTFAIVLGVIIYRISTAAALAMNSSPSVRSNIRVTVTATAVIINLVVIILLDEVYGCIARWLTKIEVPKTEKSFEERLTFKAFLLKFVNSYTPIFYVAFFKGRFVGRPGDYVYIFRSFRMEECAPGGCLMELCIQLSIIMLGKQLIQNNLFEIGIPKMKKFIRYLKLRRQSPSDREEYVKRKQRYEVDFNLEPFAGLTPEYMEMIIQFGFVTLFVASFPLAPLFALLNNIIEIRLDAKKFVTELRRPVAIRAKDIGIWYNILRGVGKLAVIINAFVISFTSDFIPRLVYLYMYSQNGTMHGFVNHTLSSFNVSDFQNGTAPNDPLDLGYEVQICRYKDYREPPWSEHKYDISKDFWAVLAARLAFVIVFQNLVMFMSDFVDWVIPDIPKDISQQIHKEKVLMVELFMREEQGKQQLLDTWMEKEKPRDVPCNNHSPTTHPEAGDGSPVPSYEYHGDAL
ANO1 activ = mouse TMEM16A channel activation, primary screen; Q8BHY3; HEK293 TMEM16A/YFP-H148Q/I152L, iodide quench fluorescence; stronger effect = lower value; B-score at 10 µM; 0.3% of 340,000 active; AID 623877;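 active = fluorescence-ratio B-score plate-corrected deviation score at least 3 library SD below zero, with starting fluorescence score within 5 deviations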;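 note: channel opened by trigger with iodide after compound preincubation; score built on the fluorescence ratio of max minus min over baseline; more negative score means more quench and so TMEM16A activation or potentiation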
CRFBP-R2 agonist = agonists of human CRF-binding protein/CRF-R2 receptor complex; HEK293 CRF-R2/CRF-BP, calcium dye fluorescence (FLIPR); percent of saturating CRF peptide response; activation, % at 13.2 µM; 0.46% of 350,000 active; AID 588473;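 active = activation of at least 50%, plus an integration ratio under a set limit after plate pattern correction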
TMEM16A reconf = re-confirmation of mouse TMEM16A chloride channel inhibitors; 39% of 2,300 active; HEK293 TMEM16A/YFP-H148Q, iodide quench fluorescence; ionomycin added to raise cell calcium; inhibition, % at 10 µM; shares compounds with ANO1 block;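 active = mean duplicate percent inhibition, scaled so buffer wells are 0 and the reference blocker 100, over three buffer SD above buffer mean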
HEK293 Ca mobil = counter-screen for TMEM16A inhibitors: effect on calcium mobilization | shares compounds with ANO1 block | TMEM16A/YFP HEK293, Fluo4 calcium mobilization | calcium response (% of ionomycin), % at 10 µM | 2% of 2,300 active | AID 652231;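 active = duplicate-averaged calcium signal over 20% of the ionomycin maximum, relative to buffer baseline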;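 note: each well's signal is peak minus trough fluorescence divided by its pre-addition baseline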
YFP-HEK293 quench = counter-screen for TMEM16A inhibitors: effect in parental YFP-HEK293 cells; 2,300 tested, under 10 active; iodide YFP quench, ionomycin; YFP ratio F(max-min)/F0 at 10 µM; shares compounds with ANO1 block;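 active = yellow fluorescent protein signal ratio exceeding the buffer control mean by over 5 SD of those controls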;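 note: ratio is mean of duplicate wells from kinetic YFP trace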
ClC-1 rat inh = rat ClC-1 inhibition, TMEM16A specificity screen; shares compounds with ANO1 block; CHO ClC-1-YFP, iodide influx fluorescence quench; iodide control reads 0, buffer control 100; ratio percent, % at 10 µM; 2,300 tested, under 10 active; AID 652236;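 active = duplicate-mean ratio percent above the mean of iodide-only control wells, which defines zero, plus 5 of their SD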;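 note: higher percent means stronger block of ClC-1 iodide influx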
Of the large screens only hits and unclear results are named; the others gave an inactive call (follow-up assays come after a bar, where shown). A selection: hits, their analogues and other compounds. The true share with any hit is near 5.1%.

Cc1ccsc1/C=N/Nc1ncc(Cl)cc1Cl	ANO1 block 100 | TMEM16A reconf 40% | HEK293 Ca mobil inactive | YFP-HEK293 quench inactive | ClC-1 rat inh inactive
O=S(=O)(Nc1cccnc1)c1cc(Cl)ccc1Cl	none
COc1ccc(Cc2nc(C(=O)Nc3ccc(OC)cc3)cs2)cc1	ANO1 block 25 | TMEM16A reconf inactive | HEK293 Ca mobil inactive | YFP-HEK293 quench inactive | ClC-1 rat inh inactive
COC(=O)Nc1ccc(S(=O)(=O)N2CCC(Cc3ccccc3)CC2)cc1	ANO1 block 100 | TMEM16A reconf inactive | HEK293 Ca mobil inactive | YFP-HEK293 quench inactive | ClC-1 rat inh inactive
COCCNC(=O)c1ccc2c(=O)n(Cc3ccco3)c(SCC(=O)NC3CCCCC3)nc2c1	none | TMEM16A reconf inactive | HEK293 Ca mobil inactive | YFP-HEK293 quench inactive | ClC-1 rat inh inactive
CCCc1nc2ccccc2c(C(=O)O)c1CC	none
Cc1nnc(C)n1/N=C/c1ccc(O)cc1	none (no result: GRIN3A LBD mod)
Cc1sc2ncn(CC(=O)OCC(=O)NC(C)(C)C)c(=O)c2c1C	none (no result: ANO1 activ) | TMEM16A reconf inactive | HEK293 Ca mobil inactive | YFP-HEK293 quench inactive | ClC-1 rat inh inactive
O=C(CCN1CCCCC1)N1CCc2c([nH]c3ccccc23)C1c1cccnc1 (configuration not stated)	none (no result: ANO1 block)
CCc1nn(C(C)C(=O)NCCN2CCN(c3cccc(C)c3C)CC2)c(=O)c2cc3occc3n12 (configuration not stated)	none | TMEM16A reconf inactive | HEK293 Ca mobil inactive | YFP-HEK293 quench inactive | ClC-1 rat inh inactive
CCCc1cc(Nc2cccc(OC)c2)n2ncnc2n1	ANO1 block 100 | TMEM16A reconf inactive | HEK293 Ca mobil inactive | YFP-HEK293 quench inactive | ClC-1 rat inh inactive
CCN(CC)c1ccc(C(=O)NNC(=O)CCl)cc1	none
CNc1ccccc1C(C)(C)c1cc(-c2cccc(OC)c2)no1	ANO1 block 25 | TMEM16A reconf 23% | HEK293 Ca mobil inactive | YFP-HEK293 quench inactive | ClC-1 rat inh inactive
CCOC(=O)c1sc2nc(C)nc(NCc3ccc(F)cc3)c2c1C	ANO1 block 100 | TMEM16A reconf inactive | HEK293 Ca mobil inactive | YFP-HEK293 quench inactive | ClC-1 rat inh inactive
COC(=O)c1cc2ccc(OC)cc2c2cc(OC)c(OC)cc12	none (no result: ANO1 block, ANO1 activ)
Cc1cc(NC(=O)CCC(=O)N(c2ccccc2C)C(C(=O)NC2CCCC2)c2ccccc2)no1 (configuration not stated)	none
O=C(OCC(=O)N1CCc2ccccc21)c1c2c(nc3ccccc13)CCCCC2	ANO1 block 100 | TMEM16A reconf inactive | HEK293 Ca mobil inactive | YFP-HEK293 quench inactive | ClC-1 rat inh inactive
CN(c1ccccc1)S(=O)(=O)c1ccc(NC(=O)c2nc(S(C)(=O)=O)ncc2Cl)cc1	ANO1 block 25, ANO1 activ -5.46 | TMEM16A reconf 18.5% | HEK293 Ca mobil inactive | YFP-HEK293 quench inactive | ClC-1 rat inh inactive
CCOC(=O)N1CCC(N(CCCOC)C(=O)Nc2ccc(CC)cc2)CC1	none
COc1ccc(-n2nc(C)cc2N)cc1	none
CCN(CC)C(=O)C1=C(C)N(CCCN2CCCC2=O)C(=O)C(CC(=O)NCc2cccc3ccccc23)C1 (configuration not stated)	none (no result: GRIN3A LBD mod, ANO1 block, ANO1 activ)
CCCSc1oc(-c2ccco2)nc1S(=O)(=O)c1ccc(C)cc1	ANO1 block 25 | TMEM16A reconf inactive | HEK293 Ca mobil inactive | YFP-HEK293 quench inactive | ClC-1 rat inh inactive
C=CCN(CC=C)C(=O)Nc1cc(Cl)ccc1OC	ANO1 block 25 | TMEM16A reconf inactive | HEK293 Ca mobil inactive | YFP-HEK293 quench inactive | ClC-1 rat inh inactive
